In all, about 310,000 compounds went through this assay and about 14,000 (4.5%) showed an effect of 50% or more. Effects have a minus sign here. Shown is part of a subset that was picked to be rich in strong results.
Target: human ether-à-go-go-related gene (hERG) potassium channel (human, UniProt Q12809)
Assay: primary screen, population patch clamp on CHO cells stably expressing hERG; higher = less effect of the substance
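Note: peak tail current of the secondary pulse compared with the same well before compound.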

Sequence of human ether-à-go-go-related gene (hERG) potassium channel (Q12809 whole entry, looked up): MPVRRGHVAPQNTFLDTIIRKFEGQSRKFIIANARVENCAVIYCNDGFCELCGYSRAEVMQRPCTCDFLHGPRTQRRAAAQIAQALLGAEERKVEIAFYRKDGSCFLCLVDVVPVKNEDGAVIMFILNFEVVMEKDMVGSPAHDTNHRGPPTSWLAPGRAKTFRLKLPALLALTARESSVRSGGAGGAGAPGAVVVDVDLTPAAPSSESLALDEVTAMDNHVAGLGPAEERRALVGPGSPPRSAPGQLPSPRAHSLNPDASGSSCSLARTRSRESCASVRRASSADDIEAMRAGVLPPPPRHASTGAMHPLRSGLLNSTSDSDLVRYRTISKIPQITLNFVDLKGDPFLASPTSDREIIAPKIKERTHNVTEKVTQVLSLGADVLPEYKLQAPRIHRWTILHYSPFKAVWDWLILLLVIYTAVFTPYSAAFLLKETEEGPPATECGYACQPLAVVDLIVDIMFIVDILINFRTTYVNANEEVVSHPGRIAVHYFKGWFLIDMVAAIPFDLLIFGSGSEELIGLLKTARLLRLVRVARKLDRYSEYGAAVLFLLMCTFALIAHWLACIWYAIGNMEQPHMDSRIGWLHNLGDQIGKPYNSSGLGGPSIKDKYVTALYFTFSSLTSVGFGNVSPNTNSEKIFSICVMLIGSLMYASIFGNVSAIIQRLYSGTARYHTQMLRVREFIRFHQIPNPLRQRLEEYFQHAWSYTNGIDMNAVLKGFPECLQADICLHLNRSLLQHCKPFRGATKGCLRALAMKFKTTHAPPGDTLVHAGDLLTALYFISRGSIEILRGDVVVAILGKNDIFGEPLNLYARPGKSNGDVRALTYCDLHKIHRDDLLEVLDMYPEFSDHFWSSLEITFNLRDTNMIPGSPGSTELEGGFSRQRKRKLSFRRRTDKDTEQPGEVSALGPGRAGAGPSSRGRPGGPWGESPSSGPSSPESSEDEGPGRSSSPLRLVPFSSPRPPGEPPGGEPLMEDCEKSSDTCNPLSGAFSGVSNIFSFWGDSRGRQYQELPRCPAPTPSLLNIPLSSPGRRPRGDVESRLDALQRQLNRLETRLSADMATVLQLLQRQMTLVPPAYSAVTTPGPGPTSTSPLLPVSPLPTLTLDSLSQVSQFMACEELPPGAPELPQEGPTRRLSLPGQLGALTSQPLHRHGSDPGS

In order of falling “hERG current change (%, negative = inhibition) at 10uM” value:
1. O=C(C[n+]1ccccc1)N1CCCc2ccccc21.[Cl-]  18.3%
2. Cc1ccc2cccnc2c1NC(=S)NC(=O)c1ccccc1  17%
3. Cn1c(SCC#N)nnc1-c1ccc2c(c1)OCO2  16.9%
4. CCC(CC)C(=O)OCC(=O)Nc1cccc(S(=O)(=O)N(C)c2ccccc2)c1  14.3%
5. O=C(C[n+]1ccc(C(=O)NCc2ccccc2)cc1)c1ccc2c(c1)OCCO2.[Br-]  12.9%
6. O=C(NCc1ccco1)c1cc2ccccc2o1  11.8%
7. CCCC(=O)Oc1ccc(N(C(=O)CCC)S(=O)(=O)c2cccs2)cc1  10.9%
8. COc1cc(OC)cc(C(=O)Nc2ncn[nH]2)c1  7.31%
9. NS(=O)(=O)c1cc(C(=O)NC2CCSc3ccccc32)ccc1Cl (stereo not shown)  7.27%
10. CCC1(C)N=C(c2ccc3c(c2)OCO3)CC(c2ccccc2O)N1 (stereo not shown)  2.42%
11. O=C(NCc1ccccc1)c1ccc(Cl)cc1  2.26%
12. CCOC(=O)c1c(NC(=O)CCc2ccc(CC)o2)sc(C)c1C  1.97%
13. O=C(NCc1ccc(F)cc1)C(C(=O)NCc1ccc(F)cc1)c1ncc(C(F)(F)F)cc1Cl  1.56%
14. Cc1[nH]c2ccc(C(=O)OC(C)C(=O)N(C)c3ccccc3)cc2c1C (stereo not shown)  1.13%
15. CCCCn1c(N)c(N(CC(C)C)C(=O)c2ccc(-c3ccc(Cl)cc3)o2)c(=O)[nH]c1=O  1.07%
16. COc1ccc(Nc2nc(C)cc(C)n2)cc1Cl.Cl  0.588%
17. O=C(Cc1cccs1)N/N=C/C=C/c1ccccc1[N+](=O)[O-]  -0.125%
18. O=C(O)COc1ccccc1/C=N/NC(=O)CN1CCN(Cc2ccccc2Cl)CC1  -0.129%
19. CC1(C)CC(=O)c2cc(C(=O)NC3CCSC3=O)c(=O)n(-c3ccccc3)c2C1 (stereo not shown)  -0.214%
20. Cc1ccc(C(=O)N2CCN(c3ncnc4c3cnn4-c3ccccc3)CC2)cc1  -0.928%
21. O=C(CNC(=O)c1ccc(F)cc1)NCc1ccccn1  -1.73%
22. Cc1nc(NC(CC(C)C)C(=O)O)c2nc(C)oc2n1 (stereo not shown)  -3.03%
23. COc1ccc(C(=O)C[n+]2cn(C(F)F)c3ccccc32)c(F)c1.[Br-]  -4.45%
24. c1ccc(-n2ncc3c(N4CCCC4)ncnc32)cc1  -8.17%
25. Cc1ccccc1C(=O)N1CCN(c2ncnc3c2cnn3-c2ccccc2)CC1  -9.76%
26. CSc1ccc(COC(=O)CCS(=O)(=O)c2ccc(C)cc2)cc1  -9.83%
27. O=C(C[n+]1cn(C(F)F)c2ccccc21)c1ccc(Br)cc1.[Br-]  -9.95%
28. O=C(C[n+]1cccc(CNC(=O)c2ccc(OC(F)F)cc2)c1)c1ccccc1.[Cl-]  -14.7%
29. COc1ccc(C2N(C(=O)CN3CCCC3)CCCN2S(=O)(=O)c2ccccc2)cc1 (stereo not shown)  -15.8%
30. O=C(c1ccccc1)N1CCN(c2ncnc3c2cnn3-c2ccccc2)CC1  -18%
31. CC(C)C1N=C(c2ccc3c(c2)OCO3)CC(c2ccccc2O)N1 (stereo not shown)  -20.5%
32. O=C1Nc2ccccc2Oc2cc([N+](=O)[O-])cc(Oc3ccccc3)c21  -24.5%
33. O=C(NCCc1ccccn1)c1ccc(OC(F)F)cc1  -24.7%
34. Cc1ccn(CCC(=O)NC2CC(C)(C)Cc3c2cnn3-c2ccccc2C)n1 (stereo not shown)  -25.6%
35. CCOc1ccc(C(=O)C[n+]2ccc(C(=O)NCc3ccccc3)cc2)cc1.[Br-]  -36%
36. O=C(c1ccco1)N1CCN(c2ncnc3c2cnn3-c2ccccc2)CC1  -64.5%
37. CC(C)N1CCC2(CC1)N=C(c1ccc3c(c1)OCO3)CC(c1cc(Cl)ccc1O)N2 (stereo not shown)  -67.1%
38. O=C(CNC(=O)c1ccc(OC(F)F)cc1)NCc1ccccn1  -70.9%
39. O=C(C[n+]1ccc(C(=O)NCc2ccccc2)cc1)c1ccc(Cl)cc1.[Br-]  -71.3%
40. O=C(CN1CCN(Cc2ccccc2Cl)CC1)N/N=C/C=C/c1ccccc1[N+](=O)[O-]  -71.6%
41. O=C(COc1ccccc1)N1CCN(c2ncnc3c2cnn3-c2ccccc2)CC1  -73.6%
42. O=C(C[n+]1cn(C(F)F)c2ccccc21)c1ccc(OC(F)F)cc1.[Br-]  -74.9%
43. O=C(C[n+]1ccc(C(=O)NCc2ccccc2)cc1)c1ccc(OC(F)F)cc1.[Br-]  -92.8%
